Compounds with a hit are over-represented: about 11% of the library has one in this group of screens.
HP1b binding inh – blocks HP1-beta chromodomain binding to methylated histone tails; P83916; AlphaScreen HP1-beta / biotin-H3K9me3 peptide binding; Potency, µM (titrated, usually from 114 µM), for inactives: top-dose activity change, negative = inhibition, actives largely listed as inhibitors; 390,000 compounds, 0.56% hits; also: potency is read from the fitted curve at half-maximal effect; nearly all actives have a fitted effect of over 70% in size
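AlphaScreen: HP1-beta (50 nM) preformed 30 min with biotin-H3(1-18)K9me3 peptide (50 nM) in PBS pH 7.4, 0.01% Tween-20. Compound added for 30 min at RT, then streptavidin donor/nickel chelate acceptor beads (10 ug/mL) for 30 min.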
PI5P4K alpha inh – blocks human PI5P4K alpha kinase activity | PI5P4Kalpha enzyme, ADP-Glo luminescence, 60 min; stronger effect = lower value | max response, % | P48426 | 330,000 compounds, 1.2% hits; active = max response of -50% or lower; inconclusive = between -30% and -50%; inactive = -30% or higher; also: value at the top dose of about 77 µM; % is scaled to controls: 0 for no effect and ±100 for the full control effect
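ADP-Glo luminescence end-point read after a 60 min room-temperature kinase reaction of PI5P4Kalpha plus substrate, initiated with ATP at 5 microM final. Buffer: 0.038 M HEPES pH 7.4, EGTA, 0.1% CHAPS, 5% DMSO.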
G9a block – G9a (human) methyltransferase inhibition; Q96KQ7; G9a H3K9 monomethylation, AlphaScreen, 2 h; Potency, µM (doses to about 102 µM), for inactives: at the highest dose activity, negative = inhibition, actives largely listed as inhibitors; 350,000 compounds, 8.8% hits; also: potency is read from the fitted curve at half-maximal effect; % is scaled to controls: 0 for no effect and ±100 for the full control effect; nearly all actives have a fitted effect of over 75% in size
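Methyltransferase reactions run at room temperature for 2 h (20 nM enzyme, 500 nM biotin-H3K9 peptide, 20 uM SAM) after a 15 min compound preincubation; product detected by AlphaScreen beads and anti-H3K9me1 antibody.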
JMJD2A Tudor inh – blocks the human JMJD2A Tudor domain. 390,000 compounds, 4.4% hits. AlphaScreen JMJD2A-Tudor / H3K4me3 peptide binding. AID 504339. Potency, µM (top dose mostly 114 µM), for inactives: at the highest dose activity change, negative = inhibition, actives largely listed as inhibitors; also: potency is read from the fitted curve at half-maximal effect; % is scaled to controls: 0 for no effect and ±100 for the full control effect; nearly all actives have a fitted effect of over 50% in size
Target sequence (O75164 whole entry, looked up, the tested form may be a part): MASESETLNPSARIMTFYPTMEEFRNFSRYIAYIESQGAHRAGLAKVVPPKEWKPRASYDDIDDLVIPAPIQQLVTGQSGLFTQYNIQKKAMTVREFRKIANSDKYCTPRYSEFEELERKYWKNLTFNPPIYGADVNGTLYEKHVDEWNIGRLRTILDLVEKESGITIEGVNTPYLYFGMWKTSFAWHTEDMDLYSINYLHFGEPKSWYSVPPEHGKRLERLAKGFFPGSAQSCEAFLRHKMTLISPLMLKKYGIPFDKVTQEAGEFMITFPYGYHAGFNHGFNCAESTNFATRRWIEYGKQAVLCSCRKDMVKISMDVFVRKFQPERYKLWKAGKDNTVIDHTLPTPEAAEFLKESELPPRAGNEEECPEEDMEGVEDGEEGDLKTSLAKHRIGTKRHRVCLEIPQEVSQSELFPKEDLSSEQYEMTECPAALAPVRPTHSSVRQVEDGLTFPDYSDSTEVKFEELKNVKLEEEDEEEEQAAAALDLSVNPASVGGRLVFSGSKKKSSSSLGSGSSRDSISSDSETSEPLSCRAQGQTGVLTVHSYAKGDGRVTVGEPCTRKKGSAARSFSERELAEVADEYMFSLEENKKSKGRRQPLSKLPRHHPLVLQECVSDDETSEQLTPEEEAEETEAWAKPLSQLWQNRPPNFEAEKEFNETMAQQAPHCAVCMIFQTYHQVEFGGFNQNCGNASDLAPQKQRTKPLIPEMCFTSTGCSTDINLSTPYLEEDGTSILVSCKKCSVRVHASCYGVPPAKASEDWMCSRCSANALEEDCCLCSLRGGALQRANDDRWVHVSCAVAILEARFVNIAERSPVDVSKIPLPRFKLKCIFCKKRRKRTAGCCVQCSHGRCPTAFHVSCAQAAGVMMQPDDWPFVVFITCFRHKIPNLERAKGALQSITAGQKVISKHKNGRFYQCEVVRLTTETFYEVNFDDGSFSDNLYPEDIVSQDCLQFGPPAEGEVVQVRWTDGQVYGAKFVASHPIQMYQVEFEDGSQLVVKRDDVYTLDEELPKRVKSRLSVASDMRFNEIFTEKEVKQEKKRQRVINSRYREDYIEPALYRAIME
L3MBTL1 inh – blocks human L3MBTL1. AlphaScreen L3MBTL1–H3K9me1 peptide binding. 230,000 compounds, 0.66% hits. Q9Y468. Potency, µM (titrated, usually from 57.1 µM), without a hit: at the top dose activity, negative = inhibition, most hits filed as inhibitors; also: potency is read from the fitted curve at half-maximal effect; % is scaled to controls: 0 for no effect and ±100 for the full control effect; nearly all actives have a fitted effect of over 60% in size
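Displacement of a biotinylated histone H3(1-15) peptide monomethylated at Lys9 (75 nM) from L3MBTL1 (50 nM) was measured by AlphaScreen after a 30 min room-temperature compound incubation; cefsulodin titration served as intraplate control.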
BAZ2B inh – BAZ2B (human) inhibition | Q9UIF8 | AlphaScreen BAZ2B-H3K14Ac peptide displacement | Potency, µM (titrated, usually from 114 µM), for inactives: top-dose activity change, negative = inhibition, usual class: inhibitors | 360,000 compounds, 4.4% hits; also: potency is read from the fitted curve at half-maximal effect; % is scaled to controls: 0 for no effect and ±100 for the full control effect; nearly all actives have a fitted effect of over 60% in size
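AlphaScreen displacement of biotin-H3(5-23)K14Ac peptide (50 nM final) from BAZ2B (50 nM final) in PBS pH 7.4, 0.01% Tween-20; complex preformed 30 min RT, then compounds (top 110 uM) 30 min RT, beads 20 min dark.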
* marks the source's active call; other numbers are inactive results; ? = inconclusive; . = no result given; [ ] = another dose, or the depositor's remark. Unless noted, calls follow the shape of the dose curve; as a rule, active = well fitted inhibition curve with a large enough effect; inconclusive = small, poorly fitted or top-dose-only effect; inactive = no such curve, though single readings can be large or run the other way.

SMILES	HP1b binding inh	PI5P4K alpha inh	G9a block	JMJD2A Tudor inh	L3MBTL1 inh	BAZ2B inh
CC(=O)N1CCC2(CC1)CN(C(=O)Nc1cccc(C#N)c1)C2	.	.	8%[12.7 µM]	.	.	.
CC1CCN(C(=O)C2CCN(CCCc3ccccc3)CC2)CC1	.	.	14µM*	.	-5%	?
COC(=O)c1cc(OC)c(OC)cc1NC(=S)Nc1cccc(C(C)=O)c1	5%	7	10µM*	22µM*	10%	5%
CCOC(=O)c1cccc(NC(=O)CCn2c(-c3ccc(F)cc3)cc(C(=O)OCC)c2C)c1	-16%	.	?	-26%	.	-11%
CCN1C(=O)/C(=C\C(=O)c2cccs2)c2cc(Br)ccc21	22µM*	3	?	28µM*	-13%	16µM*
COc1ccc(-c2nc3n(n2)C(c2ccccc2OC)C(C(=O)Nc2cccnc2)=C(C)N3)cc1 (centres undefined)	31%	.	45%[59 µM]	-20%	.	-12%
O=C(Cn1ccc2cc(S(=O)(=O)N3CCCC3)ccc21)NCc1ccco1	-18%	5	?	79µM*	.	-11%[57.1 µM]
COc1cccc(NC(=O)Nc2cccc(C(=O)O)c2)c1	46%	7	12%	2%	4%	1%
COc1ccc(OC)c(NC(=O)CS(=O)(=O)Cc2nc(-c3ccc(C)cc3)oc2C)c1	3%	.	-50%[59 µM]	-29%	.	?
Cc1cc(C)c2nc(-c3ccccn3)cc(C(=O)Nc3ccc(S(=O)(=O)Nc4cc(C)on4)cc3)c2c1	-8%	.	-9%[0.501 µM]	50µM*	-16%	50µM*
CC1=NN(c2ccc(Br)cc2)C(=O)/C1=C/c1ccc(-c2ccccc2C(=O)O)o1	?	3	35µM*	32µM*	-16%	35µM*
Cc1ccc(N2C(=O)[C@@H]3[C@H](C2=O)C2c4ccccc4C=NN2[C@@H]3C(=O)c2ccc(Cl)cc2)cc1 (some centres undefined)	45%	3	-23%[59 µM]	-12%	5%	1%
CC1=C(C(=O)Nc2ccccc2C)C(c2cccnc2)n2nc(SCc3ccccc3)nc2N1 (centres undefined)	36%	.	2%[59 µM]	-4%	.	-3%
CCn1c(C)nc2cc(C(=O)NNC(=S)Nc3ccc(OC)cc3)ccc21	26%	0	40µM*	-8%	3%	-3%
CCCCc1nn2c(=O)cc(COC(=O)c3ccc(NC(=O)c4cccc(OC)c4)cc3)nc2s1	36%	.	-21%[59 µM]	-17%	.	-7%
O=C1c2cccc3c(O)ccc(c23)C(=O)N1Cc1ccccc1	50%	-63*	9%[2.33 µM]	36%	.	5%
O=[N+]([O-])c1ccccc1S(=O)(=O)N1CCN(Cc2cc3c(cc2O)OCO3)CC1	-5%	-7	2.5µM*	?	?	.
Cc1ccc(C(=O)Nc2sc(C)c(-c3ccccc3)c2C(N)=O)cc1[N+](=O)[O-]	-44%	-6	40µM*	?	-2%	4%
O=C(c1cccnc1)N1C2C=CC(C2)C1(C(F)(F)F)C(F)(F)F (centres undefined)	-18%	-9	-6%[59 µM]	71µM*	.	?
CN(C)CCCn1c(SCc2c(Cl)cccc2Cl)nnc1-c1ccncc1	?	2	10µM*	20µM*	0%	71µM*
Cc1ccc(/C=C2/SC(=S)N(C3CCCCC3)C2=O)o1	-14%[57 µM]	2	40µM*	-32%	.	?
Cc1cc(O)c(C(=O)/C=C/c2ccccc2Br)c(=O)o1	4%	-70*	.	?	-33%	11%
COc1cc(/C=C2/C(=O)NN(c3cccc(F)c3)C2=O)ccc1OC(=O)c1ccco1	-9%	-26	28µM*	-25%	-8%	?

Assay outcomes (PubChem BioAssay)
